Compound activity (PubChem BioAssay)
PPC-1+TRAIL kill – kills PPC-1 cancer cells in the presence of TRAIL | PPC-1 cells + TRAIL, ATPLite viability luminescence | 220,000 tested, 0.41% active | cell killing (% activity), % at 4 µM or 5 µM;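 active = cell killing above 50% in the first pass at 4 µM, then a duplicate retest at 5 µM averaging 50% or more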;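 also: plate controls were cells with TRAIL plus DMSO for no effect and medium-only wells lacking cells for full effect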
SENP6 inh – inhibitors of human SENP6 protease | AID 2599 | Q9GZR1 | Recombinant SENP6 catalytic domain, aminoluciferin luminescence | 330,000 tested, 1.8% active | inhibition, % at 10 µM;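 active = inhibition above about 50% at the single tested dose, limit read from the data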;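 also: plate controls were DMSO wells with enzyme for no effect and DMSO wells lacking enzyme for full effect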
SENP8 block-1 – inhibitors of human SENP8 protease. inhibition, % at 20 µM. Q96LD8. 360,000 tested, 0.64% active. recombinant SENP8, Nedd8 substrate fluorescence; in the data active = inhibition mostly above about 40%, no sharp cut-off; inactive = mostly below about 27%
TRAIL sens C8 – caspase-8 TRAIL sensitization. NB7+C8 cells + TRAIL, ATPlite viability luminescence. inhibition (viability loss, TRAIL sensitization), % at 10 µM. 360,000 tested, 1% active. AID 624354;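 active = compounds causing at least 50% loss of cell viability in the single-dose screen, relative to plate controls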
SENP8 block-2 – blocks the human protease SENP8; Q96LD8; AID 2540; 330,000 tested, 1.2% active; purified SENP8, Z-RLRGG-aminoluciferin cleavage, luminescence; inhibition, % at 10 µM; in the data active = inhibition above about 50%
SENP7 block – blocks the human protease SENP7; Q9BQF6; 330,000 tested, 1.5% active; recombinant SENP7, Z-RLRGG-aminoluciferin luminescence, 40 min; inhibition, % at 5 µM;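 active = inhibition above about 50% at the single test dose, limit read from the data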;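 also: plate controls were DMSO with enzyme for no effect and no enzyme buffer wells for full effect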
Target sequence (Q9BQF6 706-1050 limits assumed): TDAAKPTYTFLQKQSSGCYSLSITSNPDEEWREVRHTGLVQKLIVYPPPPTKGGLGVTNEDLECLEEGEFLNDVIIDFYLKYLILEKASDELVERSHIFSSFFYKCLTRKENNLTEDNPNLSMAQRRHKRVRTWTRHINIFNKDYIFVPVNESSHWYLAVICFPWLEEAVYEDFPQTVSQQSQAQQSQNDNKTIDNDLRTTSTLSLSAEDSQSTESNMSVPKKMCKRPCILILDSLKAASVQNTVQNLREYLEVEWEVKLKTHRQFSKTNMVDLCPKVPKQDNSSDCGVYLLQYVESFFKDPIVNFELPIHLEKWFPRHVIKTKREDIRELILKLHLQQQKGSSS
SENP8 confirm – human SENP8 inhibition, confirmed | shares compounds with SENP7 block | Recombinant SENP8, Z-RLRGG-aminoluciferin luminescence, 60 min | inhibition, % at 12.5 µM | 6,200 tested, 40% active;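 active = mean inhibition across replicates above about 50%, limit read from the data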
SENP6 conf – confirmation of human SENP6 protease inhibitors; AID 488915; 6,200 tested, 58% active; shares compounds with SENP7 block; recombinant SENP6, Z-RLRGG-aminoluciferin luminescence; inhibition, % at 12.5 µM
SENP7 conf – human SENP7 inhibition, confirmed; inhibition, % at 12.5 µM; recombinant SENP7, Z-RLRGG-aminoluciferin luminescence, 40 min; 6,200 tested, 69% active; shares compounds with SENP7 block
Casp3 SENP sel – selectivity test for SENP inhibitors: human caspase-3 inhibition; shares compounds with SENP7 block; inhibition, % at 12.5 µM; purified caspase-3, Z-DEVD-aminoluciferin luminescence, 60 min; 6,200 tested, 60% active; AID 488918;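 active = mean inhibition above about 50%, limit read from the data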;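 also: plate controls were enzyme with DMSO for no effect and wells without caspase-3 for full effect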
Target sequence (P42574 28-227 limits assumed): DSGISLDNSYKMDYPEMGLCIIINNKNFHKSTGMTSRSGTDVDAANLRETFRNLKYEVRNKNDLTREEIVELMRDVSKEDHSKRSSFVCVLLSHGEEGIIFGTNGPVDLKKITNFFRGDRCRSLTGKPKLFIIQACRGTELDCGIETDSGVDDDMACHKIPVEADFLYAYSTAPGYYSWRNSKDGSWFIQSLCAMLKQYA
SENP luc ctr – interferes with luciferase luminescence in SENP counter-screen. shares compounds with SENP7 block. Pre-incubated SENP8/Z-RLRGG-aminoluciferin, luciferase luminescence interference. inhibition, % at 12.5 µM. 6,200 tested, 39% active;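 active = mean inhibition above about 50% when retested at one dose, limit read from the data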;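 also: plate controls were DMSO wells with completed reaction for no effect and substrate without enzyme for full effect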
The depositor's hits bear a star; i = inactive; · = no result shown. Only some compounds are listed: those with a hit (about 3% of all), similar ones and a draw of the others.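 The calls were made as follows, unless noted: active = mean inhibition above about 50% in the one-dose retest (limit read from the data); inactive = the rest.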

SMILES	PPC-1+TRAIL kill	SENP6 inh	SENP8 block-1	TRAIL sens C8	SENP8 block-2	SENP7 block	SENP8 confirm	SENP6 conf	SENP7 conf	Casp3 SENP sel	SENP luc ctr
Cc1ccc(NC2=C(N3CCCCC3)C(=O)c3ccccc3C2=O)cc1	12.3	65.7*	81.9*	36.5	52.2*	-20.8	7.7	89.8*	73.5*	95.1*	10.1
N/C(=N\OC(=O)c1ccc(Cl)cc1)c1cccnc1	26.4	72.0*	24.5	91.0*	35.7	67.3*	62.3*	59.0*	85.5*	82.7*	65.9*
CN(C)C(CNc1ccc(S(C)(=O)=O)cc1[N+](=O)[O-])c1ccccc1 (stereo not drawn)	·	65.1*	33.8	-0.4	44.0	5.8	3.9	2.2	6.2	2.3	2.6
CCCCn1c(N)c(N(CCC(C)C)C(=O)COC(=O)/C=C/c2ccc(F)cc2)c(=O)[nH]c1=O	·	22.5	-3.9	10.8	7.6	3.8	·	·	·	·	·
COc1ccc(C(C)=O)cc1CC(=O)Nc1ccccc1-c1ccccc1	·	-7.6	1.8	-11.8	-3.7	-12.4	·	·	·	·	·
O=C(Nc1cccc(Oc2ccc(C(=O)O)c(C(=O)O)c2)c1)c1ccc(-c2ccccc2)cc1	25.0	71.7*	6.6	54.3*	44.0	2.3	51.2*	39.3	64.3*	50.5*	68.2*
COc1cccc(C(=O)O/N=C(\N)c2ccc(C)cc2)c1	·	73.0*	8.7	39.0	57.5*	83.3*	74.2*	75.9*	93.4*	79.0*	57.7*
Cc1ccc(C=Nc2ccccc2C#N)s1	24.3	83.5*	-42.6	-0.1	67.4*	21.8	48.5	66.6*	86.7*	71.8*	62.1*
CCN1C(=O)/C(=C/C=C2/SCCN2C)SC1=S	8.7	80.0*	46.8*	4.5	47.8	76.5*	-0.5	12.8	9.9	16.2	4.9
O=C(NCc1ccco1)c1ccc(CS(=O)Cc2ccc(Cl)cc2)o1 (stereo not drawn)	·	18.1	11.8	9.2	11.6	-5.7	·	·	·	·	·
CC(OC(=O)c1cccnc1Cl)C(=O)Nc1ccc2c(c1)OCO2 (stereo not drawn)	·	-2.3	22.7	10.3	-5.7	-4.6	·	·	·	·	·
O=C(/C=C/Nc1ccccc1)c1ccc(Cl)cc1Cl	·	2.6	-39.2	50.0	82.6*	86.5*	88.8*	91.8*	98.4*	82.3*	64.0*
Cc1ccccc1-c1nc(-c2cccnc2)no1	14.6	59.9*	7.1	9.8	35.5	53.0*	25.4	60.0*	84.3*	67.1*	31.1
Cc1ccc(C(=O)OCC(=O)NC(C)c2ccccc2)s1 (stereo not drawn)	·	-2.3	5.7	-12.0	-10.5	4.5	·	·	·	·	·
Cc1ccc(Cl)cc1N(CC(=O)NC1CCCC1)C(=O)c1csnn1	·	13.8	4.6	11.5	2.3	1.7	·	·	·	·	·
O=C(c1cc(-c2cccc(O)c2)on1)N1CCCCCC1	·	37.3	11.7	14.0	20.2	16.2	·	·	·	·	·
COc1ccc(N2C(=O)c3ccccc3C2=O)cc1	·	-6.4	11.7	11.0	1.4	14.2	·	·	·	·	·
COc1ccc(C(=O)Nc2ccccc2N2CCCC2)cc1S(=O)(=O)N1CCOCC1	·	-5.8	12.5	-13.6	-3.8	3.0	·	·	·	·	·
Cc1ccc(/C(N)=N/OC(=O)c2ccc(F)cc2)cc1	8.9	40.4	6.8	74.1*	17.6	60.8*	0.3	25.3	69.1*	62.2*	25.2
C(=N\Nc1nc2ccccc2s1)/c1cccs1	31.5	95.2*	-43.8	20.7	89.3*	92.8*	36.8	87.5*	99.7*	71.3*	81.5*
N#Cc1ccccc1NC(=O)COC(=O)c1ccc2c(c1)OCCO2	4.4	16.2	22.2	6.4	-5.3	3.5	·	·	·	·	·
COc1cc(Cl)c(NC2=CC(=O)C(=O)c3ccccc32)c(OC)c1	·	-11.5	i	86.6*	75.1*	59.8*	0.6	89.7*	73.8*	8.5	-0.4
COc1ccc(/C=N/NC(=O)c2[nH]ncc2Br)c(OC)c1	14.4	82.5*	-28.5	-12.1	75.1*	87.4*	80.0*	81.2*	96.7*	92.8*	9.4
O=C(O)CCN1C(=O)/C(=C\c2cccc(OCc3ccccc3)c2)SC1=S	·	95.6*	12.5	-5.3	96.4*	36.6	4.1	6.4	0.5	-2.0	3.5
C(=C\c1nc(-c2cccnc2)no1)/c1ccccc1	·	-20.6	-3.4	1.5	13.3	33.2	·	·	·	·	·
SMILES	PPC-1+TRAIL kill	SENP6 inh	SENP8 block-1	TRAIL sens C8	SENP8 block-2	SENP7 block	SENP8 confirm	SENP6 conf	SENP7 conf	Casp3 SENP sel	SENP luc ctr
O=c1[nH]c2ccccc2nc1/C=C/c1ccc(F)cc1	17.3	64.4*	-398.6	52.8*	58.5*	54.8*	25.7	26.1	22.8	19.0	10.0
Cc1ccc(C(=O)Nc2scc(-c3ccccc3)c2C(=O)O)o1	25.6	49.9	-253.1	-4.9	66.5*	57.1*	85.5*	85.0*	96.1*	92.2*	81.7*
CC1=NN(C(N)=S)C(=O)C1N=Nc1cccc(Cl)c1C (stereo not drawn)	·	93.8*	14.8	-3.7	84.5*	59.2*	94.7*	94.3*	100.0*	88.0*	83.1*
CC1Oc2ccc(C#N)cc2N(Cc2ccccc2OC(F)(F)F)C1=O (stereo not drawn)	·	·	2.1	17.3	·	·	·	·	·	·	·
COc1cc(NC(=O)Cn2cnc3c(SC)nc(N)nc32)cc(OC)c1OC	·	9.9	-85.1	4.9	2.9	11.6	·	·	·	·	·
Cc1ccc(/C=C/C2=NN(C)C(=O)CC2)cc1	38.7	2.8	18.6	53.2*	76.1*	85.6*	75.3*	81.1*	97.6*	92.6*	61.6*
COc1ccc(-n2cc(C#N)c(=O)n(Cc3ccc(F)cc3)c2=O)cc1	20.0	7.1	-0.6	-13.8	-2.0	-7.6	·	·	·	·	·
COc1ccc(Cc2nnc(SCC(=O)c3ccccc3)o2)cc1	4.3	9.7	20.9	-4.7	-1.1	-1.6	·	·	·	·	·
O=C(N/N=C/c1cc2c(cc1Cl)OCO2)c1ccccn1	·	65.8*	-257.9	33.8	46.5	2.1	0.0	-5.7	1.6	51.9*	9.0
O=C(N/C(=C/C=C/c1ccccc1)C(=O)N1CCOCC1)c1ccccc1Br	31.6	-5.8	7.0	-0.8	-12.7	-2.7	·	·	·	·	·
Cc1ccc(C(=O)c2coc3ccc(O)cc23)cc1	·	86.3*	27.8	21.7	88.1*	91.7*	6.1	93.8*	100.4*	84.3*	84.0*
COc1cc(OC)cc(-c2noc([C@@H]3O[C@H](CO)[C@@H](O)[C@H]3O)n2)c1	·	·	12.9	4.7	·	·	·	·	·	·	·
c1ccc(CSc2ccc(-c3ccco3)nn2)cc1	25.5	60.4*	-3.1	59.1*	19.4	18.3	20.8	53.9*	78.6*	52.4*	10.5
